Only some compounds are listed: those with a hit (about 32% of all), similar ones and a draw of the others.
CYP2C19 act = increases human CYP2C19 enzyme activity; P33261; recombinant CYP2C19, luciferin-H EGE luminescence; active compounds read high; 0 = fully inhibited enzyme, 1 = untreated enzyme; activation factor at 5 µM; 96,000 tested, under 10 active; AID 1025;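 active = activation factor of at least 2 at 5 µM in the primary screen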;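 also: 0 = wells with 2.5 mM tranylcypromine and 1 = vehicle-only wells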
Target sequence (P33261 whole entry, looked up): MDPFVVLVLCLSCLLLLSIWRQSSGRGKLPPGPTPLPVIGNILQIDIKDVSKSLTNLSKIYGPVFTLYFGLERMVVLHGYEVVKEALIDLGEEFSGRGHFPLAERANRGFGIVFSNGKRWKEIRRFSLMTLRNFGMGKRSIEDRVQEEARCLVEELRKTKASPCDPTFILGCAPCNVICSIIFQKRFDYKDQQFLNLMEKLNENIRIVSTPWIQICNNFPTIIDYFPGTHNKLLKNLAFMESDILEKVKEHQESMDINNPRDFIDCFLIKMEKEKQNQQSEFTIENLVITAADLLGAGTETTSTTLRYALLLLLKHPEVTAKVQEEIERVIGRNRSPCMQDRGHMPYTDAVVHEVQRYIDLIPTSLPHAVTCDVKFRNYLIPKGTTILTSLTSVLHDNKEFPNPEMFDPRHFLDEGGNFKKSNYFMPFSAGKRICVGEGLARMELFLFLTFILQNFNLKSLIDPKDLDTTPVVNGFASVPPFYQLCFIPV
CYP2C19 inhib = inhibitors of human CYP2C19; P33261; CYP2C19 Supersomes, luciferin-H EGE luminescence, 30 min; inhibition, % at 5 µM; hit rate 21% among 96,000; AID 778;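 active = CYP2C19 inhibition above a set limit at 5 µM in the primary screen, cut at about 50% in these data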;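 also: plate controls were negative control wells for no effect and 2.5 mM tranylcypromine positive control for full effect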
PostGolgi ctrl = growth of the yeast control strain, post-Golgi counter-screen | inhibition, % at 10 µM | hit rate 5% among 98,000 | efflux-deficient yeast background strain, growth absorbance A615, 16 h
PostGolgi yeast = growth inhibition of a yeast mutant, post-Golgi transport screen | post-Golgi transport phenotypic cell assay | inhibition, % at 10 µM | hit rate 0.9% among 98,000 | AID 739;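 also: yeast cells grown in 1536-well plates; yeast grown about 18 h at 30C before absorbance read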
CYP2C9 inhib = blocks human cytochrome P450 2C9. hit rate 20% among 96,000. inhibition, % at 5 µM. AID 777. CYP2C9 Supersomes, luciferin-H conversion, luminescence. P11712;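 active = blocking of liver enzyme CYP2C9 beyond about 50% at 5 µM, limit read from the data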
CYP2C9 activ = CYP2C9 (human) activation; activation factor at 5 µM; recombinant CYP2C9, luciferin-H conversion, luminescence; active compounds read high; factor 1 = untreated enzyme, 0 = blocked; AID 1024; hit rate 1.4% among 96,000;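 active = activation factor of 2 or more for CYP2C9 at a 5 µM dose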;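 also: 0 = sulfaphenazole-blocked wells and 1 = vehicle-only wells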
Numbers without * were called inactive. Rule as the data show it, unless noted: active = inhibition above about 30%; inactive = the rest.

Screening C=CCNS(=O)(=O)c1sccc1/C=N/O returned CYP2C19 act 0.4, CYP2C19 inhib 60*, PostGolgi ctrl 4, PostGolgi yeast 6, CYP2C9 inhib 2 and CYP2C9 activ 1.
`COC(=O)C1=C(C(C)=O)C(c2ccc(C)cc2)n2nnnc2N1` (stereo not given) gave CYP2C19 act 0.9, CYP2C19 inhib 12, PostGolgi ctrl 5, PostGolgi yeast 0, CYP2C9 inhib 15 and CYP2C9 activ 0.9.
Cc1ccccc1-n1nc2c(c1NC(=O)COc1ccc(Cl)cc1)CS(=O)C2 (stereo not given) was read as CYP2C19 act 0, CYP2C19 inhib 100*, PostGolgi ctrl 6, PostGolgi yeast -9, CYP2C9 inhib 22 and CYP2C9 activ 0.8.
For COc1ccc(S(=O)(=O)Nc2cccc(SC)c2)cc1OC the results were PostGolgi ctrl 6 and PostGolgi yeast -1.
For Nc1nc(CSc2ccccn2)nc(Nc2ccccc2)n1 the results were CYP2C19 act 0.4, CYP2C19 inhib 55*, PostGolgi ctrl 5, PostGolgi yeast 21, CYP2C9 inhib 52* and CYP2C9 activ 0.5.
Screening CCOc1ccc(N2C(=O)Nc3ccccc3C2(O)C(=O)NCc2ccc3c(c2)OCO3)cc1 (stereo not given) returned CYP2C19 act 0.8, CYP2C19 inhib 19, PostGolgi ctrl 8, PostGolgi yeast 12, CYP2C9 inhib -141 and CYP2C9 activ 2.4*.
`COc1[nH]c(/N=C/c2ccccc2)c(C#N)c1C#N` gave CYP2C19 act 0.8, CYP2C19 inhib 15, PostGolgi ctrl 9, PostGolgi yeast -3, CYP2C9 inhib 75* and CYP2C9 activ 0.3.
N#Cc1c(N)n[nH]c1CCCN was read as CYP2C19 act 1.1, CYP2C19 inhib -10, PostGolgi ctrl 2, PostGolgi yeast -1, CYP2C9 inhib 14 and CYP2C9 activ 0.9.
Screening CCOC(=O)N1CCN(C(=O)CN(C2CCCCC2)S(=O)(=O)c2ccc(Cl)cc2)CC1 returned CYP2C19 act 0.8, CYP2C19 inhib 16, PostGolgi ctrl 8, PostGolgi yeast 2, CYP2C9 inhib 22 and CYP2C9 activ 0.8.
For O=C(c1cc(-c2ccco2)on1)N1CCc2ccccc2C1 the results were CYP2C19 act 0.7, CYP2C19 inhib 32, PostGolgi ctrl 14, PostGolgi yeast 2, CYP2C9 inhib -1 and CYP2C9 activ 1.
For c1ccc2[nH]c(CN3CCN(c4ncnc5c4oc4ccccc45)CC3)nc2c1 the results were CYP2C19 act 0.6, CYP2C19 inhib 38, PostGolgi ctrl 11, PostGolgi yeast 8, CYP2C9 inhib 55* and CYP2C9 activ 0.4.
For N#C/C(=C(/O)CSc1nnc(Cc2cccs2)n1C1CCCCC1)c1nc2ccccc2[nH]1 the results were CYP2C19 act 0.4, CYP2C19 inhib 61*, PostGolgi ctrl -12, PostGolgi yeast -5, CYP2C9 inhib 37 and CYP2C9 activ 0.6.
For CC(=O)Nc1ccc(NC(=S)Nc2ccccc2)cc1 the results were CYP2C19 act 0.6, CYP2C19 inhib 36, PostGolgi ctrl 13, PostGolgi yeast -2, CYP2C9 inhib 3 and CYP2C9 activ 1.
Screening CC1CCN(C(=O)C2CCC(CNS(=O)(=O)c3cccc4cccnc34)CC2)CC1 (stereo not given) returned CYP2C19 act 1, CYP2C19 inhib -2, PostGolgi ctrl -3, PostGolgi yeast -9, CYP2C9 inhib -191 and CYP2C9 activ 2.9*.
For N=C1/C(=C/c2cccs2)C(=O)N=C2SN=C(SCc3ccccc3)N12 the results were CYP2C19 act 0.9, CYP2C19 inhib 11, PostGolgi ctrl 7, PostGolgi yeast -4, CYP2C9 inhib 93* and CYP2C9 activ 0.1.
Cc1sc2ncnc(OCC(=O)c3ccc(S(=O)(=O)N4CCCC4)cc3)c2c1C was read as CYP2C19 act 0.3, CYP2C19 inhib 73*, PostGolgi ctrl 1, PostGolgi yeast -1, CYP2C9 inhib 69* and CYP2C9 activ 0.3.
`CCOc1ccc(-n2cnnn2)cc1S(=O)(=O)NCc1ccccc1` gave CYP2C19 act 0.7, CYP2C19 inhib 27, PostGolgi ctrl 8, PostGolgi yeast 0, CYP2C9 inhib -4 and CYP2C9 activ 1.
For CCOCCCNc1ccc(-c2ccccc2)nn1 the results were CYP2C19 act 0.9, CYP2C19 inhib 6, PostGolgi ctrl -1, PostGolgi yeast 6, CYP2C9 inhib -5 and CYP2C9 activ 1.
Cc1ccc(-c2[nH]nc3c2C(c2ccsc2)C(C#N)=C(N)O3)cc1 (stereo not given) was read as CYP2C19 act 0.9, CYP2C19 inhib 7, PostGolgi ctrl 13, PostGolgi yeast -2, CYP2C9 inhib 0 and CYP2C9 activ 1.
`O=C(Nc1nnc(C2CCCO2)s1)c1ccc(Br)cc1` (stereo not given) gave CYP2C19 act 1.1, CYP2C19 inhib -8, PostGolgi ctrl 12, PostGolgi yeast -6, CYP2C9 inhib 6 and CYP2C9 activ 0.9.
For NC1=NC(=O)/C(=C\c2cccs2)S1 the results were CYP2C19 act 1, CYP2C19 inhib -5, PostGolgi ctrl 0, PostGolgi yeast -5, CYP2C9 inhib -18 and CYP2C9 activ 1.2.
`c1ccc(N2CCN(c3cnccn3)CC2)nc1` gave CYP2C19 act 0.6, CYP2C19 inhib 42, PostGolgi ctrl 1, PostGolgi yeast 7, CYP2C9 inhib -3 and CYP2C9 activ 1.
Screening O=C(CCn1c(=O)c2ccccc2n(CC(=O)NC2CCCC2)c1=O)NCCc1ccc(Cl)cc1 returned CYP2C19 act 0.5, CYP2C19 inhib 55*, PostGolgi ctrl 9, PostGolgi yeast 0, CYP2C9 inhib 69* and CYP2C9 activ 0.3.
Screening CCn1cc(S(=O)(=O)CC(=O)Nc2ccc(C)cc2)c2ccccc21 returned CYP2C19 act 0.1, CYP2C19 inhib 90*, PostGolgi ctrl -5, PostGolgi yeast -9, CYP2C9 inhib 32 and CYP2C9 activ 0.7.
For COc1ccccc1C1C(C#N)=C(N)N(c2cccnc2)C2=C1C(=O)CC(C)(C)C2 (stereo not given) the results were PostGolgi ctrl -2 and PostGolgi yeast -1.
N#Cc1c(NC(=O)CSc2nc(-c3ccco3)cc(C(F)(F)F)n2)sc2c1CCCC2 was read as CYP2C19 act 1, CYP2C19 inhib 1, PostGolgi ctrl -9, PostGolgi yeast -7, CYP2C9 inhib 24 and CYP2C9 activ 0.8.
For O=C(CCN1C(=O)COc2ccccc21)NCCN1CCOCC1 the results were CYP2C19 act 1, CYP2C19 inhib 1, PostGolgi ctrl -6, PostGolgi yeast 15, CYP2C9 inhib 5 and CYP2C9 activ 1.

Screening data as filed in PubChem.
